A short description of experiment [1]: qHTS assay to test for compound auto fluorescence at 535 nm (green) in HEK293 cells (AID 720680). On the technique in general: Quantitative high-throughput screening tests each substance at several concentrations.
Experiment [2] is described as follows: qHTS assay to test for compound auto fluorescence at 460 nm (blue) in HEK293 cell free culture (AID 720681). The gist of the method: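 Compounds were added to cell-free DMEM with 10% FBS and fluorescence read directly. The blue channel used 405 nm excitation and 460 nm emission, with triamterene as the reference fluorophore.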
The nature of experiment [3]: qHTS assay to test for compound auto fluorescence at 535 nm (green) in HEK293 cell free culture (AID 720682). The gist of the method: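 Each library compound, or DMSO control, is added by pintool to medium alone, comprising DMEM and 10% FBS. Emission at 535 nm following 485 nm excitation is quantified against fluorescein.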
Experiment [4] is described as follows: qHTS assay to test for compound auto fluorescence at 590 nm (red) in HEK293 cell free culture (AID 720683). The gist of the method: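 Cell-free wells of DMEM with 10% FBS received compound, and intrinsic fluorescence was read at excitation/emission 540/590 nm. Values expressed as equivalence to Rose Bengal sodium.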
Experiment [5] in a line: qHTS assay to test for compound auto fluorescence at 590 nm (red) in HepG2 cell free culture (AID 720684). The gist of the method:
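Compounds are added to culture medium (MEM, 10% FBS) lacking cells, then fluorescence is read at excitation 540 nm, emission 590 nm, with Rose Bengal sodium as the equivalency standard.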

The nature of experiment [6]: qHTS assay to test for compound auto fluorescence at 460 nm (blue) in HepG2 cell free culture (AID 720685). The gist of the method: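 Compound (23 nL) or DMSO pinned into cell-free MEM with 10% FBS; blue fluorescence read at 405/460 nm excitation/emission, expressed as auto-fluorescence equivalency to triamterene.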
The nature of experiment [7]: qHTS assay to test for compound auto fluorescence at 535 nm (green) in HepG2 cell free culture (AID 720686).
Experiment [8] can be described thus: qHTS assay to test for compound auto fluorescence at 460 nm (blue) in HepG2 cells (AID 720687). The gist of the method:
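HepG2 cells in MEM with 10% FBS, attached overnight at 37 C, were exposed to compound or DMSO for 1 hr at 37 C, 5% CO2. Blue fluorescence was read at 405/460 nm, with triamterene as reference fluorophore.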

Experiment [9] in a line: qHTS assay to identify small molecule antagonists of the glucocorticoid receptor (GR) signaling pathway - cell viability counter screen (AID 720693). Further: nearly all actives have a fitted effect of over 55% in size. Further: potency means the concentration at half of the fitted maximal effect.
Experiment [10] is described as follows: qHTS assay for identifying genotoxic compounds that show differential cytotoxicity against isogenic chicken DT40 cell lines with known DNA damage response pathways - wild type cell line (AID 743012). Further: nearly all actives have a fitted effect of over 60% in size. Further: potency means the concentration at half of the fitted maximal effect. Summed up: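 Wild-type DT40 cells (300/well) exposed to compounds for 40 hours at 37 C/5% CO2. Viability read by CellTiter-Glo luminescence after 30 min at room temperature.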

Experiment [11] is described as follows: qHTS assay for identifying genotoxic compounds that show differential cytotoxicity against isogenic chicken DT40 cell lines with known DNA damage response pathways - Rev3 mutant cell line (AID 743014). Further: nearly all actives have a fitted effect of over 55% in size. Further: potency means the concentration at half of the fitted maximal effect.
The nature of experiment [12]: qHTS assay for identifying genotoxic compounds that show differential cytotoxicity against isogenic chicken DT40 cell lines with known DNA damage response pathways - Rad54/Ku70 mutant cell line (AID 743015). Further: nearly all actives have a fitted effect of over 60% in size. Further: potency means the concentration at half of the fitted maximal effect.
The nature of experiment [13]: qHTS assay to identify small molecule antagonists of the androgen receptor (AR) signaling pathway - cell viability counter screen (AID 743033; further: nearly all actives have a fitted effect of over 45% in size; further: potency means the concentration at half of the fitted maximal effect).
Experiment [14] addresses Androgen receptor (Homo sapiens) (UniProt P10275). The experiment is described as follows: qHTS assay to identify small molecule agonists of the androgen receptor (AR) signaling pathway (AID 743036; active means well fitted activation curve with a large enough effect in the signal ratio in the repeat runs, with a control signal flat, not every such curve was filed as active; the % refers to the signal ratio). Summed up: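 Following a 4 h settling period, AR-UAS-bla HEK293 cells were dosed with compounds for 16 h at 37C. A 2 h room-temperature incubation with LiveBLAzer B/G FRET substrate preceded the fluorescence measurement.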

The target is the same in experiment [15]. The experiment is described as follows: qHTS assay to identify small molecule agonists of the androgen receptor (AR) signaling pathway using the MDA cell line (AID 743040; further: nearly all actives have a fitted effect of over 20% in size). Summed up: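 Human breast carcinoma MDA-kb2 reporter cells (MMTV-luc, AR/GR elements) were treated for 16 h at 37C in 0% CO2 following a 5 h settling period. Signal was quantified by ONE-Glo luminescence.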

Experiment [16] in a line: qHTS assay to identify small molecule antagonists of the androgen receptor (AR) signaling pathway using the MDA cell line - cell viability counter screen (AID 743041; further: nearly all actives have a fitted effect of over 45% in size). The gist of the method:
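Same-well cytotoxicity was assessed by CellTiter-Fluor in MDA-kb2 AR-luc cells after 16 h of compound treatment under R1881 agonism.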

Experiment [17] addresses Androgen receptor (Homo sapiens) (UniProt P10275). The experiment is described as follows: qHTS assay to identify small molecule antagonists of the androgen receptor (AR) signaling pathway using the MDA cell line (AID 743042; further: nearly all actives have a fitted effect of over 55% in size; further: potency means the concentration at half of the fitted maximal effect). The gist of the method:
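MDA-kb2 breast carcinoma cells carrying MMTV-luciferase (AR/GR responsive) were co-treated with compounds and the agonist R1881 for 16 h at 37C. Inhibition read as ONE-Glo luminescence; CellTiter-Fluor fluorescence measured in parallel for cytotoxicity.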

Experiment [18] deals with Glucocorticoid receptor (Homo sapiens) (UniProt P04150). Briefly: qHTS assay to identify small molecule agonists of the glucocorticoid receptor (GR) signaling pathway (AID 720691; active means well fitted activation curve with a large enough effect in the signal ratio in the repeat runs, not every such curve was filed as active; the % refers to the signal ratio; further: potency means the concentration at half of the fitted maximal effect). The note with it: GR-bla HeLa, beta-lactamase reporter ratio, 18 h; activation: at 62.4 µM (top of the series). The gist of the method:
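GR-bla HeLa cells carrying a GRE-driven beta-lactamase reporter, exposed to compounds for 18 h at 37 C. Reporter activation read as fluorescence after 2 h with LiveBLAzer B/G FRET substrate at room temperature.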

Experiment [19] has the same target. Briefly: qHTS assay to identify small molecule antagonists of the glucocorticoid receptor (GR) signaling pathway (AID 720692; active means well fitted inhibition curve with a large enough effect in the signal ratio in the repeat runs, not every such curve was filed as active; the % refers to the signal ratio). The gist of the method: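 GR-bla HeLa cells carrying a GRE-driven beta-lactamase reporter received compound after 4 h plating, then dexamethasone (5 nM final). After 18 h at 37C, the FRET substrate was loaded for 2 h at room temperature and fluorescence read.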

SMILES strings stand for the structures. Results filed as inconclusive are left out. Active and inactive are the calls of the source. Unless noted, the call rests on the fitted dose curve; in most records, active means well fitted curve in the direction sought with a large enough effect in the repeat runs; inconclusive means weak or mixed curves; inactive means no such curve, though single readings can be large; an effect the other way counts as inactive or inconclusive.

Sequence of Glucocorticoid receptor (Homo sapiens) (P04150 whole entry, looked up): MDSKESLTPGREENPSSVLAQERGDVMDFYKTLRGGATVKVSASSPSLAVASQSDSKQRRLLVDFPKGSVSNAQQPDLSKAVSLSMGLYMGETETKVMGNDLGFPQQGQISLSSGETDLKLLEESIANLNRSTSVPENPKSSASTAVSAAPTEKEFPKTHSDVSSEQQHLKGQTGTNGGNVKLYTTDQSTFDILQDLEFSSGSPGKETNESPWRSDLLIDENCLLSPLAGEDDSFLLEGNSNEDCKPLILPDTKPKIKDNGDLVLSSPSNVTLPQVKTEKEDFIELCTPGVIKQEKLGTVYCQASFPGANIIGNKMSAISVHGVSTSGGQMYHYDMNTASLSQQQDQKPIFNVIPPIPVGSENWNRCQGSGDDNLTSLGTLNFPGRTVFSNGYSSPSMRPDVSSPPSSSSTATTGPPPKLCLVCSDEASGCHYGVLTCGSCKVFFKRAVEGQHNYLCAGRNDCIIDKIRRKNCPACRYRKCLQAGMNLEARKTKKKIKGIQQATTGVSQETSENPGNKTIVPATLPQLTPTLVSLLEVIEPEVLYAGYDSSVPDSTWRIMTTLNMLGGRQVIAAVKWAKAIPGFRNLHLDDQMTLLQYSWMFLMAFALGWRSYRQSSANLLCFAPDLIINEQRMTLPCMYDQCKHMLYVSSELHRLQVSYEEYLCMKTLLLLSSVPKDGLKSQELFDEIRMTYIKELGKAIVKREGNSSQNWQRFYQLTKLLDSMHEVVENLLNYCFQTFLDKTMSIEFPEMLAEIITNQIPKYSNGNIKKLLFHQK
Sequence of Androgen receptor (Homo sapiens) (P10275 whole entry, looked up): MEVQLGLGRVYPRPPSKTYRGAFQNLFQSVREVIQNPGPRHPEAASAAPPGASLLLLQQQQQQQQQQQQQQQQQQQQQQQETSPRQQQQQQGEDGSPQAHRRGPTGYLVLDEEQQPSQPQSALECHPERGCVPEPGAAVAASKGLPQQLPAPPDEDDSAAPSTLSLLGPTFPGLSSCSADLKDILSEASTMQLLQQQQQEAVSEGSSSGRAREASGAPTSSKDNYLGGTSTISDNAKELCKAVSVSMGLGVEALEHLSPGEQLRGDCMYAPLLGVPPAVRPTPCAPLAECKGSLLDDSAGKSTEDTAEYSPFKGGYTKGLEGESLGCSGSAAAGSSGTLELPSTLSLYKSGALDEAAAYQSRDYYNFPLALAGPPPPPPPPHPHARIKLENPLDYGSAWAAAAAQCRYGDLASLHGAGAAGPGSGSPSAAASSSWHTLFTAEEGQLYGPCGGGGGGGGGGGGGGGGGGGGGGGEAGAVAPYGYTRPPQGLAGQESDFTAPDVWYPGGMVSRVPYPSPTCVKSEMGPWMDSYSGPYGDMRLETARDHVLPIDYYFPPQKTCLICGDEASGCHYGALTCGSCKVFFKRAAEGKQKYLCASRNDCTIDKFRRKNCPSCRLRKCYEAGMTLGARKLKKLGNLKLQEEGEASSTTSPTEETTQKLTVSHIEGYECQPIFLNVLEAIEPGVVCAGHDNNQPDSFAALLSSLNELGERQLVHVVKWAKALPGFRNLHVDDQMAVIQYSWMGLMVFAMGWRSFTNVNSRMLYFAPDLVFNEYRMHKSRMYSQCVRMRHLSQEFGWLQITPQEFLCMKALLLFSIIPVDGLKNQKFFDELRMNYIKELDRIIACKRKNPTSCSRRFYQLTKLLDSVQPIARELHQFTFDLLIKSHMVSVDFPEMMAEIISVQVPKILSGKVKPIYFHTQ

As for `C=C1CC[C@H](O)CC1=C/C=C1\CCC[C@]2(C)[C@@H]([C@H](C)CCCC(C)(C)O)CC[C@@H]12`, the Potency entry in experiment [1], in experiment [2], in [3], in experiment [4], in experiment [5] and in experiment [7] was “inactive” throughout. In addition, the Potency entry in experiment [13], in experiment [14], in experiment [15] and in experiment [16] was “inactive” throughout. The molecule was classed as inactive in experiment [6] and in [8]. For the same molecule, the Potency in experiment [9] is 10.7 µM (active); in [10] it was 5.96 µM (active); in [11] it was 6.68 µM (active); in [12], 5.96 µM (active); in [17] it was 26.6 µM (active).

For `CCCC(=O)O[C@]1(C(=O)COC(=O)CC)[C@@H](C)C[C@H]2[C@@H]3CCC4=CC(=O)C=C[C@]4(C)[C@@]3(F)[C@@H](O)C[C@@]21C`, the Potency entry in [1], in experiment [2], in [3], in [4], in experiment [5] and in experiment [7] was “inactive” each time. For the same molecule, the Potency entry in [9], in experiment [13] and in experiment [16] was “inactive” each time. Moreover, the molecule was classed as inactive in [6] and in [8]. For the same molecule, the Potency was 29.8 µM (active) in [10], 29.8 µM (active) in [11] and 26.6 µM (active) in experiment [12].

On to `COc1cc([C@@H]2c3cc4c(cc3C(O[C@@H]3O[C@@H]5COC(c6cccs6)O[C@H]5[C@H](O)[C@H]3O)C3COC(=O)[C@@H]32)OCO4)cc(OC)c1O` (some centres undefined), for which the Potency entry in experiment [1], in experiment [2], in experiment [3], in experiment [4], in experiment [5] and in experiment [7] was “inactive” throughout. Further, in experiment [16], the Potency entry was “inactive”. The result in experiment [6] and in [8] was inactive. Besides, the Potency in experiment [18] is 3.38 µM (active); in experiment [10], 0.0119 µM (active); in experiment [11], 0.0119 µM (active); in experiment [12] it was 0.0011 µM (active); in experiment [13], 0.301 µM (active).

For the molecule `O=C1c2ccccc2C(=O)C1c1ccc(Cl)cc1`, the Potency result in [1], in experiment [2], in experiment [3], in experiment [4], in experiment [5] and in experiment [7] was “inactive” throughout. In addition, the Potency result in experiment [9], in [10], in experiment [11], in experiment [12], in [13] and in experiment [15] was “inactive” throughout. Also, the Potency entry in [17] was “inactive”. Further, the molecule was called inactive in [6] and in experiment [8].

With `CC(C)[C@@H](N)C(=O)O`, the Potency entry in experiment [1], in [2], in experiment [3], in experiment [4], in [5] and in [7] was “inactive” in each case. In addition, the Potency entry in experiment [18], in experiment [10], in experiment [12], in experiment [13] and in experiment [16] was “inactive” in each case. For the same molecule, the outcome in [6] and in experiment [8] was inactive.

On to `Clc1ccc(COC(Cn2ccnc2)c2ccc(Cl)cc2Cl)c(Cl)c1` (centres undefined), for which the Potency entry in experiment [1], in experiment [2], in experiment [3], in [4], in experiment [5] and in experiment [7] was “inactive” throughout. In addition, the Potency entry in experiment [19], in experiment [9], in experiment [13], in experiment [15], in experiment [16] and in experiment [17] was “inactive” throughout. Moreover, the molecule was classed as inactive in experiment [6] and in experiment [8]. Also, the Potency in [10] is 10.1 µM (active); in experiment [11] it was 11.4 µM (active); in experiment [12], 10.1 µM (active).

In the case of `Cc1ccc(C2(O)CCN(CCCC(=O)c3ccc(F)cc3)CC2)cc1`, the Potency entry in experiment [1], in experiment [2], in experiment [3], in experiment [4], in [5] and in [7] was “inactive” in each case. Also, the Potency result in [9], in experiment [13] and in [16] was “inactive” throughout. Besides, the call in experiment [6] and in experiment [8] was inactive. The Potency is 11.9 µM (active) in experiment [10], 11.9 µM (active) in experiment [11] and 10.6 µM (active) in experiment [12].

The values above are taken from PubChem BioAssay (Tox21).
